# Laboratory results taken from paper PMC7862700, “An all-to-all approach to the identification of sequence-specific readers for epigenetic DNA modifications on cytosine”.
# What was measured:
# Experiment in all cases: DAPPL (digital affinity profiling via proximity ligation, sequencing); 10 mM Tris-HCl pH 7.5, 50 mM NaCl, 1 mM DTT, 4% glycerol, room temperature, 30 min; GST-TFs on glutathione beads, 16-mer random dsDNA library, 0.1% formaldehyde crosslink after washing; high values mean tight binding
# [1] = biological target: T1, FLI1 (Homo sapiens, UniProt Q01543 1-452); details: protein: recombinant; tags: N-terminal GST; dsDNA, one strand shown
# T1 sequence: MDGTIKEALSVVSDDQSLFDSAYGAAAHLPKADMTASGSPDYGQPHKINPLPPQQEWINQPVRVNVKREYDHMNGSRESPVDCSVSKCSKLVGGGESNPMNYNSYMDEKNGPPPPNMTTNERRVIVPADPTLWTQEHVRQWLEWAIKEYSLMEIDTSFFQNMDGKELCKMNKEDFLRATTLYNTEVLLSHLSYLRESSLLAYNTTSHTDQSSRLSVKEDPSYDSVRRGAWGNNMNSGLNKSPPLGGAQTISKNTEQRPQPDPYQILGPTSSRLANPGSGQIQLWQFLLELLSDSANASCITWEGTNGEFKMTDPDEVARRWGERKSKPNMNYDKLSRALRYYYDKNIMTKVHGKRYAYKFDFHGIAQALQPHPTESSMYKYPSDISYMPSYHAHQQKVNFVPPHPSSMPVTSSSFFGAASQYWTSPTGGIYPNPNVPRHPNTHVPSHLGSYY
# Outline: (§1)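 Human transcription factors fused to GST were expressed in yeast, captured on glutathione beads, given DNA barcodes and pooled with a GST-only negative control. Pools were incubated with 200 nmole of a 16-mer random double-stranded DNA library in Tris/NaCl/DTT/glycerol buffer at room temperature for 30 min. They were then washed, crosslinked with 0.1% formaldehyde, proximity-ligated (BsaI/T4 ligase, 1 h, 37 °C), PCR-amplified and sequenced on an Illumina NextSeq500. Binding signal is each 6-mer's read frequency for a factor divided by its frequency for the GST control.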
# [2] = biological target: T2, ELK1 (Homo sapiens, UniProt P19419 1-428); details: protein: recombinant; tags: N-terminal GST; dsDNA, one strand shown
# T2 sequence: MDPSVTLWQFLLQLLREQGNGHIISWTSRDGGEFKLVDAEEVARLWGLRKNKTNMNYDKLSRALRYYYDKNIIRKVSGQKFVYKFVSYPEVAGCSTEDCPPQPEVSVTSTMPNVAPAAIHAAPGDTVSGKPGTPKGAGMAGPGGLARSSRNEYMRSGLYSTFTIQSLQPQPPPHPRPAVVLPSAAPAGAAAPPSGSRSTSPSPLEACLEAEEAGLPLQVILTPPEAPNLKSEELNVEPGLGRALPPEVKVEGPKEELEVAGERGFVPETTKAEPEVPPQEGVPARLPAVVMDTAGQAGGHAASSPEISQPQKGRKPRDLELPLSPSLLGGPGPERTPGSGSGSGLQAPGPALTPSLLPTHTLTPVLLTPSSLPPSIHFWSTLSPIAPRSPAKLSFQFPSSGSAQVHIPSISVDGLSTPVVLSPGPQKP
# Outline: as §1
# [3] = biological target: T3, GABPA (Homo sapiens, UniProt Q06546 1-454); details: protein: recombinant; tags: N-terminal GST; dsDNA, one strand shown
# T3 sequence: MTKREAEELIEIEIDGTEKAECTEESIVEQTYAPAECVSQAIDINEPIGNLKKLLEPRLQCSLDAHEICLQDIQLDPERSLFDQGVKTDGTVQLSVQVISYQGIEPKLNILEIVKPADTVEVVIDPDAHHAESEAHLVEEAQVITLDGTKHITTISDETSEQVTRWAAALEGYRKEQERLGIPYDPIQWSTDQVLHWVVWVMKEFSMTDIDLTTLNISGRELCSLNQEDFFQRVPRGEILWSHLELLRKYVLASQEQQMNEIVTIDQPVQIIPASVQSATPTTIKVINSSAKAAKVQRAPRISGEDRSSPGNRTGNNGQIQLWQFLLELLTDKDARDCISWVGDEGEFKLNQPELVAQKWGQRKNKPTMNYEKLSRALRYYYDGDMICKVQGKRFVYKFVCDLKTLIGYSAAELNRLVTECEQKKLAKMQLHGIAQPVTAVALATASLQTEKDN
# Outline: as §1
# [4] = biological target: T4, ERG (Homo sapiens, UniProt P11308 1-479); details: protein: recombinant; tags: N-terminal GST; dsDNA, one strand shown
# T4 sequence: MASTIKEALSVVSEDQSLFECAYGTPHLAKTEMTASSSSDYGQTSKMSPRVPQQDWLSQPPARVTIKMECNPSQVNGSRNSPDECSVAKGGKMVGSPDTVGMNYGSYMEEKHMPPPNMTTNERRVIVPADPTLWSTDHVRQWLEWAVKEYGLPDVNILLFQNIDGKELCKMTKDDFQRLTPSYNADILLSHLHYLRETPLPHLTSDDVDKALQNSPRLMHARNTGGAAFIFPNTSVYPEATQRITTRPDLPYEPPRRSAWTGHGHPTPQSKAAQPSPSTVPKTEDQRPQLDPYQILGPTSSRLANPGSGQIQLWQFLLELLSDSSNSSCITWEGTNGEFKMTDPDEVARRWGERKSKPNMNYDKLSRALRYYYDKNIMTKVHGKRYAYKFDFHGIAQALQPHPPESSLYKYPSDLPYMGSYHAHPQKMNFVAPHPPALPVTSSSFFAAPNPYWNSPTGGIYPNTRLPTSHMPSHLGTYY
# Outline: as §1
# [5] = biological target: ELF1 (Homo sapiens, UniProt P32519 1-619); details: protein: recombinant; tags: N-terminal GST; dsDNA, one strand shown
# Outline: as §1
# [6] = biological target: T5, EHF (Homo sapiens, UniProt Q9NZC4 1-300); details: protein: recombinant; tags: N-terminal GST; dsDNA, one strand shown
# T5 sequence: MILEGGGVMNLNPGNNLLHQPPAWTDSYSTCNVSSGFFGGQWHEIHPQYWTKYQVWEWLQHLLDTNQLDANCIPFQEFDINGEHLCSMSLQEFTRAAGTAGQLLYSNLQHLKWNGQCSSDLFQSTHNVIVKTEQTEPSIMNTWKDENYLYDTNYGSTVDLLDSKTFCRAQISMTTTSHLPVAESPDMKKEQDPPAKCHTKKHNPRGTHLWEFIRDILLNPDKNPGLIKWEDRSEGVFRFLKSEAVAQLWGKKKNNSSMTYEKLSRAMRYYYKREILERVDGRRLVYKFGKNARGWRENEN
# Outline: as §1
# [7] = biological target: SPI1 (Homo sapiens, UniProt P17947 1-270); details: protein: recombinant; tags: N-terminal GST; dsDNA, one strand shown
# Outline: as §1
# [8] = biological target: SPIB (Homo sapiens, UniProt Q01892 1-262); details: protein: recombinant; tags: N-terminal GST; dsDNA, one strand shown
# Outline: as §1
# [9] = biological target: T6, ELK3 (Homo sapiens, UniProt P41970 1-407); details: protein: recombinant; tags: N-terminal GST; dsDNA, one strand shown
# T6 sequence: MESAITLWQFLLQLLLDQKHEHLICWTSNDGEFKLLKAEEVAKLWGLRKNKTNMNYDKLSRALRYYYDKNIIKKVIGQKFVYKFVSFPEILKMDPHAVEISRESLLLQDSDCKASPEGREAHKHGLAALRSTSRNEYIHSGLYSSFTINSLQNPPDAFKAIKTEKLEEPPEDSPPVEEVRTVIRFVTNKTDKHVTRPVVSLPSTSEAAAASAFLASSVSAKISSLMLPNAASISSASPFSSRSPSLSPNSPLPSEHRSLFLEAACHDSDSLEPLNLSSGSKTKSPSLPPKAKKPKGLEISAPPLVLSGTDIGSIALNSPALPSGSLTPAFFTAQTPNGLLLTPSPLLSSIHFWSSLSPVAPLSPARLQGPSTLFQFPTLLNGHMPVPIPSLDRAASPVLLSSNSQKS
# Outline: as §1
# [10] = biological target: T7, FEV (Homo sapiens, UniProt Q99581 1-238); details: protein: recombinant; tags: N-terminal GST; dsDNA, one strand shown
# T7 sequence: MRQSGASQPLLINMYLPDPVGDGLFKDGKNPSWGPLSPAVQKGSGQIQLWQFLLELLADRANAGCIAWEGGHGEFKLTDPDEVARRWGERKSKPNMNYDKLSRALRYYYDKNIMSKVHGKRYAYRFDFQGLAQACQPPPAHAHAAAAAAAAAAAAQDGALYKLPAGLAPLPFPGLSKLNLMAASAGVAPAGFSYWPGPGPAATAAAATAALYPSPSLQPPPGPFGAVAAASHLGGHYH
# Outline: as §1
# [11] = biological target: ETV5 (Homo sapiens, UniProt P41161 1-510); details: protein: recombinant; tags: N-terminal GST; dsDNA, one strand shown
# Outline: as §1
# [12] = biological target: HSF1 (Homo sapiens, UniProt Q00613 1-529); details: protein: recombinant; tags: N-terminal GST; chain copies: 3; dsDNA, one strand shown
# Outline: as §1
# [13] = biological target: T8, SPIC (Homo sapiens, UniProt Q8N5J4 1-248); details: protein: recombinant; tags: N-terminal GST; dsDNA, one strand shown
# T8 sequence: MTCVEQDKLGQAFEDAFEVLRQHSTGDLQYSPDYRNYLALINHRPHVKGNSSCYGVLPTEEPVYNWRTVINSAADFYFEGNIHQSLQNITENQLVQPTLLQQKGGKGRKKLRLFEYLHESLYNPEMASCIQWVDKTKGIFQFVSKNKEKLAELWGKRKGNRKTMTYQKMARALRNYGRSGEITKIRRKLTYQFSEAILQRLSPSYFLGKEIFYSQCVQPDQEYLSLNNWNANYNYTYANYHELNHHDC
# Outline: as §1
# [14] = biological target: ELF4 (Homo sapiens, UniProt Q99607 1-663); details: protein: recombinant; tags: N-terminal GST; dsDNA, one strand shown
# Outline: as §1
# [15] = biological target: T9, ELK4 (Homo sapiens, UniProt P28324-2 1-405); details: protein: recombinant; tags: N-terminal GST; dsDNA, one strand shown
# T9 sequence: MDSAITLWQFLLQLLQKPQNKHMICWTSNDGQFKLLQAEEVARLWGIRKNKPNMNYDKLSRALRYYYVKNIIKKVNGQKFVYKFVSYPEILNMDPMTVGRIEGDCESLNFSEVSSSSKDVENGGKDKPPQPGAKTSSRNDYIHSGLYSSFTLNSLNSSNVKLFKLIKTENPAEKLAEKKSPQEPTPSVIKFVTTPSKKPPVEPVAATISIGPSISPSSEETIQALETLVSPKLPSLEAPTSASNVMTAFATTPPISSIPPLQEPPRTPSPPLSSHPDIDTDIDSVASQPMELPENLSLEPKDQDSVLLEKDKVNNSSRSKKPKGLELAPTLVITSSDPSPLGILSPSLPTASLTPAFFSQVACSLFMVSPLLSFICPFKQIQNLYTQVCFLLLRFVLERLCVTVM
# Outline: as §1
# [16] = biological target: T10, ETV2 (Homo sapiens, UniProt O00321 1-342); details: protein: recombinant; tags: N-terminal GST; dsDNA, one strand shown
# T10 sequence: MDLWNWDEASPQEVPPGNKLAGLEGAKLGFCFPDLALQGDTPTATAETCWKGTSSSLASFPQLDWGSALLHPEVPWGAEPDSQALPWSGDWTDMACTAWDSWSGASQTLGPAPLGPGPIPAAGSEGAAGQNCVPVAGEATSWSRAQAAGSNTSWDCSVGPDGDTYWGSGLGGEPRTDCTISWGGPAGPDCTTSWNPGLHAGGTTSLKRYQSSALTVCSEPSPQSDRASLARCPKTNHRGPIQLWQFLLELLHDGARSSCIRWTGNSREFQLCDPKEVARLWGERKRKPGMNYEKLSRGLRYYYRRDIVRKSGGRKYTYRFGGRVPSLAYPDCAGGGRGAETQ
# Outline: as §1
# [17] = biological target: T11, ELF3 (Homo sapiens, UniProt P78545 1-371); details: protein: recombinant; tags: N-terminal GST; dsDNA, one strand shown
# T11 sequence: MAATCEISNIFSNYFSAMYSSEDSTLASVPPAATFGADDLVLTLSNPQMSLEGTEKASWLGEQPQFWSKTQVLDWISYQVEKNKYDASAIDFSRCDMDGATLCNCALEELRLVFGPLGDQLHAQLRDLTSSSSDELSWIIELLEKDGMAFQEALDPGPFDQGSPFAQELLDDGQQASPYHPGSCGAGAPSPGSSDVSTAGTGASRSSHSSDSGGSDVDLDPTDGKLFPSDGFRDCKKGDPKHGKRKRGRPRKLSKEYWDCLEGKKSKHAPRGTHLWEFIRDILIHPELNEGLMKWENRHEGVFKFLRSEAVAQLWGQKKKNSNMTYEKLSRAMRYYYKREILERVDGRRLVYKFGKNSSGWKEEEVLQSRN
# Outline: as §1
# [18] = biological target: CRX (Homo sapiens, UniProt O43186 1-299); details: protein: recombinant; tags: N-terminal GST; dsDNA, one strand shown
# Outline: as §1
# [19] = biological target: ETV1 (Homo sapiens, UniProt P50549 1-477); details: protein: recombinant; tags: N-terminal GST; dsDNA, one strand shown
# Outline: as §1
# Chain of ELF4 (Q99607 whole entry): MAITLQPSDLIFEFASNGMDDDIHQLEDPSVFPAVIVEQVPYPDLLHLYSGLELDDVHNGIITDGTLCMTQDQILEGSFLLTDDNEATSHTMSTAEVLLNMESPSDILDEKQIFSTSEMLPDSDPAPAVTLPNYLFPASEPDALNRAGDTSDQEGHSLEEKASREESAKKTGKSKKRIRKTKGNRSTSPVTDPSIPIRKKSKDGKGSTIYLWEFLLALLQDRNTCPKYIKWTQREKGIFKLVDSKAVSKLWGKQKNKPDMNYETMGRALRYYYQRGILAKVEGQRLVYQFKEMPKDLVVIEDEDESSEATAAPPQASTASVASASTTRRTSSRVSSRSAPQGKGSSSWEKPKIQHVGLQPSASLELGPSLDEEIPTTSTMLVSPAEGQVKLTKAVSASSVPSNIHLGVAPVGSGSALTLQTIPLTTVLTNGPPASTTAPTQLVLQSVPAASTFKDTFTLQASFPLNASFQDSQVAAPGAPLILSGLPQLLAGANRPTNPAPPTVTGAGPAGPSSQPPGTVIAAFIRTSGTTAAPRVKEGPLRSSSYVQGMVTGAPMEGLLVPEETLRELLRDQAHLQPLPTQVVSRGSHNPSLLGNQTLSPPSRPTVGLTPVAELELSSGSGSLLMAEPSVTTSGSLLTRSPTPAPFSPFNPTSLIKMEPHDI
# Chain of CRX (O43186 whole entry): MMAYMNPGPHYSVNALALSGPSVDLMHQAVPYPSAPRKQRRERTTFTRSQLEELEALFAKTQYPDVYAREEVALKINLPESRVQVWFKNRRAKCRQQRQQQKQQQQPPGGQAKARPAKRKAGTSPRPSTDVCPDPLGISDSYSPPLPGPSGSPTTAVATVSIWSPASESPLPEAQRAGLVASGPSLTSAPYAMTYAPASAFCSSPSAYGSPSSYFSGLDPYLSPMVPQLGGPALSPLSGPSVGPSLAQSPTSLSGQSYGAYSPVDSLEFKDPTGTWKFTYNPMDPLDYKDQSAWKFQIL
# Chain of HSF1 (Q00613 whole entry): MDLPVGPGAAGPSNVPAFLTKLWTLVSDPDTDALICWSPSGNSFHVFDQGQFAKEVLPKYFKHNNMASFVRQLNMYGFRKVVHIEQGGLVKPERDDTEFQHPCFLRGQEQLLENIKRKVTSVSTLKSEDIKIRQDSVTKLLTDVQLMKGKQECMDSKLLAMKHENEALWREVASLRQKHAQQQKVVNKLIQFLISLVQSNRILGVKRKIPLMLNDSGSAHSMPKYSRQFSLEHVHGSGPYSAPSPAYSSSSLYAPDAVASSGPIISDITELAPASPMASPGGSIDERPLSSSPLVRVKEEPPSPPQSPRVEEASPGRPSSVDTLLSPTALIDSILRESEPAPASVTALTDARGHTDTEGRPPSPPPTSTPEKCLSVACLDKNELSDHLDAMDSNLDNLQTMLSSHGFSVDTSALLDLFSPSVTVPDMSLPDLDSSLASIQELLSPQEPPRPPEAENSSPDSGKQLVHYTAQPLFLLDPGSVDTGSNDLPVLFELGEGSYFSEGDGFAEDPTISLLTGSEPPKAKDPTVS
# Chain of ETV1 (P50549 whole entry): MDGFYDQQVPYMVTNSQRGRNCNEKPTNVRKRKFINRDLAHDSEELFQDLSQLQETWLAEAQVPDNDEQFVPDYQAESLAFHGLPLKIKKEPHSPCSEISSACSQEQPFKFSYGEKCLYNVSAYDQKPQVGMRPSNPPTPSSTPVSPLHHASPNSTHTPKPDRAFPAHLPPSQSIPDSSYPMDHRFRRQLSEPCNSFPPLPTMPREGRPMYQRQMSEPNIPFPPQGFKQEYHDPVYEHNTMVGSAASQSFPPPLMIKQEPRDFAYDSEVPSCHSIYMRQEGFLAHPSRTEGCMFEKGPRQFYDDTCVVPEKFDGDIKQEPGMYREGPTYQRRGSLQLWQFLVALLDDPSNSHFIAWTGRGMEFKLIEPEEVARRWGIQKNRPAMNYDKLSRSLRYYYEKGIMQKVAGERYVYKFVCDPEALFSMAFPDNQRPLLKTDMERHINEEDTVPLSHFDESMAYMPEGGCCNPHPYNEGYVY
# Chain of ELF1 (P32519 whole entry): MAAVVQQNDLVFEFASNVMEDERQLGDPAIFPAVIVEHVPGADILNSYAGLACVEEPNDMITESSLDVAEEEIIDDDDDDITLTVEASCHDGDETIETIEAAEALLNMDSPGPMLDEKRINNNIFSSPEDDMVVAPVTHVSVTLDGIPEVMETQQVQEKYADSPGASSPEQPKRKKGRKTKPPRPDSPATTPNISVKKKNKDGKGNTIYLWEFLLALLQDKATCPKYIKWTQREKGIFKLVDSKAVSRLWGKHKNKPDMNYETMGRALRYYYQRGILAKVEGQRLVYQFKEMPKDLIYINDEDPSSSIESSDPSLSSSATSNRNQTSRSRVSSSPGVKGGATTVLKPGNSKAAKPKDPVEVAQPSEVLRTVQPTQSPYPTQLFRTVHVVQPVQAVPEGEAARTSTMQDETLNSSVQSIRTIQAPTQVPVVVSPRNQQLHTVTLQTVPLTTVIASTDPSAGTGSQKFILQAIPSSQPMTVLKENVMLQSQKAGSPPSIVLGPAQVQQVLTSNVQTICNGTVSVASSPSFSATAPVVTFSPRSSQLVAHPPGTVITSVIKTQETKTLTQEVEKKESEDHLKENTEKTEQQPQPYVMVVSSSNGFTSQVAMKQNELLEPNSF
# Chain of SPIB (Q01892 whole entry): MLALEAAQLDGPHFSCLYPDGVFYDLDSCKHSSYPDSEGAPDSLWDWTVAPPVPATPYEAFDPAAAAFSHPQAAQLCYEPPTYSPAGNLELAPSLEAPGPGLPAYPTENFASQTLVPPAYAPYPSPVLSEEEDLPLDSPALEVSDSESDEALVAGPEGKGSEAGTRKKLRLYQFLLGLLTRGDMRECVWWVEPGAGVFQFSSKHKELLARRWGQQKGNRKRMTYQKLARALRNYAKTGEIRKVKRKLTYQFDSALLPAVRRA
# Chain of ETV5 (P41161 whole entry): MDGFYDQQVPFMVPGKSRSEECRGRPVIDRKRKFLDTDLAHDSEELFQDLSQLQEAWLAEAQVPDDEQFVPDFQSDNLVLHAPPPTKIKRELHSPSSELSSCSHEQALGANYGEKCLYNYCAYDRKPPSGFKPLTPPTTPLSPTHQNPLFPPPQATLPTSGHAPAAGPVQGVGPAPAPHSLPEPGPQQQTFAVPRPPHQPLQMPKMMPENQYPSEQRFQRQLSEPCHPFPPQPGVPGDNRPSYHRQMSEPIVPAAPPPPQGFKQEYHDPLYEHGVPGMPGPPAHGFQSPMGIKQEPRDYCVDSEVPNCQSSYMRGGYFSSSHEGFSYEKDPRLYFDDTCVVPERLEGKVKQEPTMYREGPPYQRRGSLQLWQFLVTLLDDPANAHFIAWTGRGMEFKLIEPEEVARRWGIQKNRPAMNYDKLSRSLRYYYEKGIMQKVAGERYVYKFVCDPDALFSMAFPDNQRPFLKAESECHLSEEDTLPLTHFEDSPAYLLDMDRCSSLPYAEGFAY
sequence,measurement,setting,value
TTTTGC,binding signal,[1],"1.51 fold enrichment (6-mer frequency, TF over GST control)"
same,binding signal,[2],"1.39 fold enrichment (6-mer frequency, TF over GST control)"
same,binding signal,[3],"1.38 fold enrichment (6-mer frequency, TF over GST control)"
same,binding signal,[4],"1.26 fold enrichment (6-mer frequency, TF over GST control)"
same,binding signal,[5],"1.42 fold enrichment (6-mer frequency, TF over GST control)"
same,binding signal,[6],"1.28 fold enrichment (6-mer frequency, TF over GST control)"
same,binding signal,[7],"1.43 fold enrichment (6-mer frequency, TF over GST control)"
same,binding signal,[8],"1.45 fold enrichment (6-mer frequency, TF over GST control)"
same,binding signal,[9],"1.42 fold enrichment (6-mer frequency, TF over GST control)"
same,binding signal,[10],"1.3 fold enrichment (6-mer frequency, TF over GST control)"
same,binding signal,[11],"1.34 fold enrichment (6-mer frequency, TF over GST control)"
same,binding signal,[12],"1.36 fold enrichment (6-mer frequency, TF over GST control)"
same,binding signal,[13],"1.25 fold enrichment (6-mer frequency, TF over GST control)"
same,binding signal,[14],"1.42 fold enrichment (6-mer frequency, TF over GST control)"
same,binding signal,[15],"1.3 fold enrichment (6-mer frequency, TF over GST control)"
same,binding signal,[16],"1.53 fold enrichment (6-mer frequency, TF over GST control)"
same,binding signal,[17],"1.34 fold enrichment (6-mer frequency, TF over GST control)"
same,binding signal,[18],"1.41 fold enrichment (6-mer frequency, TF over GST control)"
same,binding signal,[19],"1.34 fold enrichment (6-mer frequency, TF over GST control)"
